Hit rate of the full screen: of about 370,000 compounds, about 3,300 (0.89%) were called active.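 How the source made its calls: active means activation above the mean of all tested compounds plus 3 SD, computed per campaign excluding outliers beyond control limits (cut at about 13% in these data); inactive means the rest.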 The full list was thinned out, with actives kept by preference.

Chain of Kallikrein-7 (Homo sapiens) (P49862 whole entry, looked up): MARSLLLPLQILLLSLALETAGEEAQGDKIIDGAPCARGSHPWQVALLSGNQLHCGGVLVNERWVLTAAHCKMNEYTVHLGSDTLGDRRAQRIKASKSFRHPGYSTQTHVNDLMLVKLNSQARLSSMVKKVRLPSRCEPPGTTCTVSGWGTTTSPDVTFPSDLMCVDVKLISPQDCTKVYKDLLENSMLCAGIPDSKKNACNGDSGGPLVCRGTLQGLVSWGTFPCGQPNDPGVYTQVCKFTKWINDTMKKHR

The assay addresses Kallikrein-7 (Homo sapiens) (UniProt P49862). Briefly: proKLK7 zymogen activators, primary screen, biochemical, fluorescence intensity (AID 652039). As to conditions: purified proKLK7, EDANS-DABCYL substrate fluorescence; at 7 µM; stronger effect = higher value; 100% is mature enzyme control, 0% vehicle.
Turning to `O=C(/C=C/c1cn(-c2ccccc2)nc1-c1ccc2c(c1)OCCO2)NCCCN1CCOCC1`, the activation was -1.99% (inactive). Take `C#CCCN([C@H](C(=O)OC)C(C)C)S(=O)(=O)c1ccc(F)cc1Br`: the activation is -0.16% (inactive). As for `c1ccc(-c2cn3cccnc3n2)cc1`, the activation is 32.3% (active). The value for `CCCN(CCC)C(=S)Nc1cc(C(=O)OC)ccc1C(=O)OC` was 0.15% (inactive); that for `COc1cc(C(=O)N2CCN(C)CC2)cc(OC)c1OC` was -0.27% (inactive); that for `C=CCN(C(=O)[C@@H](CCCC)[C@@H](O)c1ccc(Cl)cc1)c1ccccc1` was 0.33% (inactive). The value for `CCn1c(=N)c(C(=O)NCCCOC)cc2c(=O)n3cccc(C)c3nc21` was 62.3% (active). On to `C[C@@H]1COc2cccc(N3CCCC3)c2S(=O)(=O)N1C`, for which the activation was 0.38% (inactive). The value for `COc1ccc(-c2cn3cccnc3n2)cc1` was 73.9% (active); that for `C=CCn1c(N)c(S(=O)(=O)c2cccs2)c2nc3ccccc3nc21` was 26.2% (active). Next, `O=C(OC12CCCN(C1)/C(=C/c1cccnc1)C2)C1CCCC1` (stereo not given): 0.01% (inactive); `CCOCCCNC(=S)Nc1ccc2nc(N3CCN(CC)CC3)cc(C)c2c1`: 2.27% (inactive). In the case of `CN(CC1CCCO1)S(=O)(=O)c1ccc(C(=O)Nc2ccc(F)cc2)cc1` (stereo not given), the activation was -0.36% (inactive). The value for `COc1cccc(NC(=O)CN(C)C(=O)/C=C/c2cc(OC)ccc2OC)c1` was 58% (active); that for `Cc1ccc(CCn2c3c(c4ccccc42)CN(C)CC3)cn1` was -0.24% (inactive); that for `CC(C)c1ccc(C2C(C#N)=C(N)Oc3c2oc(CO)cc3=O)cc1` (stereo not given) was 0.31% (inactive). Next, `CN(c1ccc2nc3ccccc3c(=O)n2n1)C1CCCCC1`: 0.7% (inactive); `CCC(CO)Nc1cccc2c1S(=O)(=O)N(Cc1cn(Cc3ccccc3C(F)(F)F)nn1)Cc1ccccc1O2` (stereo not given): 0.4% (inactive). With `COc1ccc(-n2c(COc3ccccc3)nnc2SCC(=O)Nc2ccc3c(c2)OCO3)cc1`, the activation is 0.59% (inactive). Next, `COC(=O)C[C@H]1CC[C@H]2[C@H](COc3ccc(NC(=O)C4CC4)cc3C(=O)N2C)O1`: -0.05% (inactive); `COC(=O)c1cc(S(=O)(=O)N2CCN(C(=O)C3CCCO3)CC2)cn1C` (stereo not given): -0.37% (inactive). As to `CC(=O)Nc1ccc(NC(=O)c2ccc3c(c2)C(=O)N(c2ccccc2C)C3=O)cc1`, the activation was -0.23% (inactive). Take `CCc1ccccc1NC(=O)CSc1nnc(-c2cccs2)o1`: the activation was 0.68% (inactive). The value for `CCN(CC)Cc1c(C(=O)N/N=C/c2cccc(OCc3ccc(F)cc3)c2)nnn1-c1nonc1N` was 0.38% (inactive); that for `CC1CCCN(C(=O)c2cc(-c3ccco3)nc3ccccc23)C1` (stereo not given) was 38.3% (active); that for `COc1cccc(-c2ccc3c(c2)S(=O)(=O)c2cccc(C(=O)O)c2C3=O)c1OC` was -0.11% (inactive). Next, `CC1(C)CC(=O)CC2(C1)NCC(c1ccccc1Cl)c1c2[nH]c2ccccc12` (stereo not given): 0.29% (inactive). Next, `CS(=O)(=O)N(CC(O)Cn1c2ccccc2c2ccccc21)c1cccc2ccccc12` (stereo not given): -1.25% (inactive); `Cc1cc2cc3n(c2nn1)N=C(Cl)CC3`: 24.3% (active); `CC(=O)Nc1ccc(S(=O)(=O)Nc2ccc(-c3ccc4nnc(C)n4n3)cc2)cc1`: 0.05% (inactive). `CCCCc1cc(=O)oc2cc(C)cc(OCc3nn[nH]n3)c12`: the activation was 12.8% (active). `CCn1c(SCC(C)=O)nc2sc3c(c2c1=O)CCCC3`: the activation is 0.36% (inactive).

For `Cc1c[nH]c2cccc(-c3ccc(Cl)cc3)c12`, the activation is 0.5% (inactive). Next, `COc1ccc(N2CCN(C(=O)Cn3cnc4sc(C)c(S(=O)(=O)N5CCOCC5)c4c3=O)CC2)cc1`: -0.12% (inactive); `CCOC(OCC)c1ccc(/C=C\c2nccc(N)n2)cc1`: 47.7% (active); `CCc1nc(Nc2ccc3nccnc3c2)c2oc3ccccc3c2n1`: -2.9% (inactive). As for `COc1ccc(CNC(=O)C(C)n2nc(C)c3c(C)n(-c4ccccc4)nc3c2=O)c(OC)c1` (stereo not given), the activation was 0.01% (inactive). The value for `COc1ccc(-n2c(SCC(=O)NC3CCCC3)nnc2-c2ccncc2)cc1` was 0.32% (inactive). Next, `CC(C)(C)OC(=O)NCc1cc(F)ccc1/C=C/S(=O)(=O)NCCc1ccccc1`: 0.29% (inactive); `CC(=O)Nc1nc(C)c(-c2csc(Nc3ccc(S(N)(=O)=O)cc3)n2)s1`: 118% (active). The value for `CC(=O)Nc1cncc(-c2ccccc2CO)n1` was -0.16% (inactive); that for `COc1ccc(-c2cc(C(=O)n3cnc4ccccc43)c3ccccc3n2)cc1` was 20.8% (active); that for `COCCCn1c(C(=O)NC2CCCCC2)cc2c(=O)n3cccc(C)c3nc21` was -0.55% (inactive). Turning to `CCOC(=O)c1c(NC(=S)SC)sc(C(=O)N2CCc3ccccc3C2)c1C`, the activation was 0.73% (inactive). Next, `Cc1ccccc1CN1CCCCC(NC(=O)c2cccc(C#N)c2)C1=O` (stereo not given): -1.15% (inactive). Next, `CNC(=O)COC(=O)c1cc(-c2ccc(OC)cc2)nc2ccccc12`: 113% (active). For the compound `Cc1ccc2nc3c(cc(C(=O)NCCc4ccccc4)c(=N)n3CC3CCCO3)c(=O)n2c1` (stereo not given), the activation is 25.4% (active). The value for `CCC(c1nnnn1Cc1ccco1)N(Cc1cc2cc(OC)ccc2[nH]c1=O)C1CCCCC1` (stereo not given) was 1.29% (inactive). Next, `COc1ccccc1C(=O)COC(=O)CNS(=O)(=O)c1ccc(NC(C)=O)cc1`: 0.48% (inactive); `COc1ccc(-c2cc(=O)oc3cc(OCC(=O)N(C)C4CCS(=O)(=O)C4)ccc23)cc1` (stereo not given): -0.13% (inactive); `COC(=O)[C@]12C[C@H](CC(=O)NCC34CC5CC(CC(C5)C3)C4)C(=O)N(Cc3ccc(Cl)cc3Cl)C1=C[C@H](COCc1ccccc1)O[C@@H]2C`: -0.26% (inactive). Next, `CC1CCCN(c2cccc3c2S(=O)(=O)N(Cc2ccc(F)cc2)[C@@H](C)[C@H](c2ccccc2)O3)C1` (stereo not given in full): -0.65% (inactive); `O=C(NCCc1c[nH]c2ccccc12)OCc1cn(-c2c(F)cccc2F)nn1`: 0.33% (inactive). With `O=C(CCCCCN1C(=O)C2C3C=CC(C3)C2C1=O)Nc1ccccn1` (stereo not given), the activation is 0.09% (inactive).

Regarding `CC1CC(C)CN(S(=O)(=O)c2cccc(C(=O)N3C(=O)c4cccc(N)c4C3=O)c2)C1` (stereo not given), the activation is 20.5% (active). On to `CN1C[C@]2(C=C3CCCCC3n3c(=O)n(-c4ccccc4)c(=O)n32)N=C1NC(=O)c1ccccc1` (stereo not given in full), for which the activation is 0.02% (inactive). The value for `Cc1ccc(Cn2cc(COC(=O)N(C)Cc3ccccc3)nn2)cc1` was 0.39% (inactive); that for `Cc1c(NC(=O)C(C)OC(=O)c2ccccc2O)c(=O)n(-c2ccccc2)n1C` (stereo not given) was 1.12% (inactive); that for `Cc1nc2cccnc2nc1C` was -0.19% (inactive). Next, `CC(C)CNS(=O)(=O)CC1NCCc2ccccc21` (stereo not given): -0.37% (inactive).

Consider `Cc1cc(C(F)(F)F)c(C#N)c(SCC(=O)NC2CC2)n1`, for which the activation is -0.4% (inactive). The value for `Cc1oc2nc(SCC(=O)NCc3cccnc3)nc(N)c2c1C` was 0.33% (inactive); that for `Cc1cc(NC(=O)CCN2CCN(Cc3ccccc3)CC2)ccc1Br` was 0.91% (inactive); that for `Cc1ccccc1NC(=O)C1CCN(c2ncccn2)CC1` was 0.11% (inactive). In the case of `CN(C)[C@H]1CCN(c2cccc3c2S(=O)(=O)N2CC[C@H](C2)O3)C1`, the activation is 0.28% (inactive).

Consider `Cc1ccc(OCC(=O)Nc2ccc3oc(=O)ccc3c2)cc1C`, for which the activation is 0.37% (inactive). Next, `OCCNc1nc2ccccc2n1-c1ncnc2sc3c(c12)CCC3`: -0.67% (inactive).

As to `C=CCOC/C=C/C#CCN(CC=C)Cc1ccc(OC)cc1OC`, the activation is 0.82% (inactive). Turning to `C=CCOc1ccc(/C=C/C(=O)OCC(=O)NCC2CCCO2)cc1` (stereo not given), the activation was -1.06% (inactive). The value for `CCCC[C@H](C(=O)N(CC)c1ccccc1)[C@@H](O)c1ccc2ccccc2c1` was 0.3% (inactive); that for `Cc1cc(C(=O)NN=C/C=C/c2ccco2)n[nH]1` was 0.51% (inactive). For the compound `CC(C)CNc1cccc2c1S(=O)(=O)N(Cc1cn(Cc3ccc(Cl)cc3)nn1)Cc1ccccc1O2`, the activation was -9.81% (inactive). Next, `COC(=O)[C@]1(C#N)CC(=O)N(CC2CCCCC2)[C@@H]1c1ccccc1`: -0.2% (inactive); `COc1ccc(C2=CC(c3cccc(OC)c3)n3nnnc3N2)cc1` (stereo not given): 42.3% (active). For the compound `O=C(OC12CCCN(C1)/C(=C/c1ccccc1)C2)c1ccco1` (stereo not given), the activation was 0.07% (inactive). The value for `O=C(Oc1ccccc1)Oc1ccc2c(c1)oc(=O)c1ccccc12` was -0.49% (inactive). The value for `COc1ccc(C(=O)OCCN(C)C2CN(Cc3cn(Cc4cccc(C)c4)nn3)S(=O)(=O)C2)cc1OC` (stereo not given) was 0% (inactive); that for `Cc1cccc(C)c1NC(=O)C(c1ccccc1)N1CC(=O)Nc2ccccc21` (stereo not given) was 16.4% (active); that for `CN(C)C(=O)c1nc2ccc(Cl)cn2c1CN1CCN(c2ncccn2)CC1` was -1.33% (inactive).

`Cc1cc(NS(=O)(=O)c2ccc(NC(=O)CSc3nnc(-c4ccc(C(C)(C)C)cc4)n3Cc3ccco3)cc2)nc(C)n1`: the activation is 0.49% (inactive). Consider `CN(C)c1cc(-c2ccc(F)cc2)oc(=O)c1Cl`, for which the activation was -0.37% (inactive). Next, `O=C(NC1CCC1)c1ccc(C#CC2CC2)cn1`: 0.73% (inactive). Next, `CN(C(=O)c1ccccn1)c1nnc(-c2ccccn2)s1`: 26.2% (active); `CC(C)c1ccc(C(=O)OC2CCOC2=O)cc1` (stereo not given): -0.06% (inactive); `C=C(C)C1CC23C(=O)C4(C(=O)c5ccccc5)C[C@@]5(C)CCC(CC2C1(C)C)(C4=O)C35OC` (stereo not given in full): -0.91% (inactive). Next, `Cc1ccsc1-c1cc(C(=O)O)c2c(ccc3ccccc32)n1`: 12.6% (active); `CC[C@@H](C)[C@H](NC(=O)CCc1c(C)c2cc3c4c(oc3c(C)c2oc1=O)CCCC4)C(=O)O`: -2.12% (inactive); `O=C(/C=C/c1ccc2c(c1)OCCO2)c1ccc(O)cc1`: 17.6% (active).

For `c1csc(-c2nnc(SCc3nc4ccccc4[nH]3)o2)c1`, the activation was 1.12% (inactive). Next, `N#Cc1nc(-c2cccc3ccccc23)oc1N`: 56.1% (active).

The record behind these values is PubChem BioAssay AID652039 (The Scripps Research Institute Molecular Screening Center, 2013).
